MCF10A rereplic: induces DNA re-replication in MCF 10a normal breast cells. MCF 10A DNA re-replication, Hoechst nuclear intensity, 48 h. Potency, µM (doses to about 46.1 µM), without a hit: at the top dose activity, positive = re-replication, usual class: activators. actives 2.9% (n = 350,000). AID 624296; also: potency is read from the fitted curve at half-maximal effect; % of control where 0% means no effect; nearly all actives have a fitted effect of over 50% in size
KB-V1 cytotox: KB-V1 MDR subline cytotoxicity; Potency, µM (top dose mostly 46.1 µM), most hits filed as cytotoxic; AID 1347076; KB-V1 MDR cells viability, CellTiter-Glo, 72 h; actives 3.4% (n = 400,000); also: potency is read from the fitted curve at half-maximal effect; % is scaled to controls: 0 for no effect and ±100 for the full control effect; nearly all actives have a fitted effect of over 60% in size
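Cells of the MDR subline KB-V1 are plated, dosed with compound at multiple concentrations, and incubated 72 h at 37 degrees C; CellTiter-Glo is then added and luminescence read after 10 min.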
IL1B secr inh: inflammasome signaling inhibition, IL-1 beta readout; actives 4.7% (n = 360,000); activity change, % at 57.5 µM; THP-1 LPS/ATP IL-1B secretion, AlphaLISA, 16 h; hits give low values; in the data active = activity change below about -50%; inconclusive = mostly about -30% to -49%; also: % is scaled to controls: 0 for no effect and ±100 for the full control effect
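Secreted IL-1B measured by AlphaLISA bead assay after 16 h compound exposure of THP-1 cells; compounds (final up to 57.5 uM) added 1 h before LPS (250 ng/mL) and ATP (1.25 mM) stimulation; lower signal means less secretion.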
SW480 rerep: induces DNA re-replication in SW480 colon adenocarcinoma cells. SW480 DNA re-replication, Hoechst DNA content imaging, 48 h. Potency, µM (doses to about 46.1 µM), for the others: top-dose re-replication activation, actives largely listed as activators. actives 1.8% (n = 340,000); also: potency is read from the fitted curve at half-maximal effect; % of control where 0% means no effect; nearly all actives have a fitted effect of over 55% in size
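DNA re-replication was detected as more nuclei of elevated Hoechst intensity after 48 hr exposure to compound (23 nL pinned per well of 250 cells).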
KB-3-1 cytotox: KB-3-1 parental cell cytotoxicity | Potency, µM (highest dose often 46.1 µM), usual class: cytotoxic | actives 1.4% (n = 400,000) | KB-3-1 viability, CellTiter-Glo ATP luminescence, 72 h; also: potency is read from the fitted curve at half-maximal effect; % is scaled to controls: 0 for no effect and ±100 for the full control effect; nearly all actives have a fitted effect of over 60% in size
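Cytotoxicity in the drug-sensitive parental line KB-3-1 was scored as loss of CellTiter-Glo luminescence following 72 h incubation with compound. Values come from curve fitting of normalized concentration-response data.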
Starred values were filed as active, the others as inactive; i = inactive; ? = inconclusive; / = not tested or not shown; ! = not confirmed by another sample. Most compounds without a hit are left out; they make up all but 9.9% or so of the library. Unless noted, calls follow the shape of the dose curve; as a rule, active = well fitted curve in the direction sought with a large enough effect; inconclusive = small, poorly fitted or top-dose-only effect, or another doubt; inactive = no such curve, though single readings can be large; an effect the other way counts as inactive or inconclusive.

SMILES | MCF10A rereplic | KB-V1 cytotox | IL1B secr inh | SW480 rerep | KB-3-1 cytotox
C[C@]12CCC(=O)C=C1C=CC1C2CC[C@]2(C)C(=O)CCC12 (stereo not given in full) | 17% | i | -4 | 4% | i
Cc1nnc2ccc(-c3cccc(C(F)(F)F)c3)nn12 | 4% | 12µM* | 0 | -97% | i
CCCC(C)C(=O)NC1CCSC1=O (stereo not given) | 5% | i | -5 | 3% | i
CCN1C(=O)/C(=C/c2ccc3c(c2)CCN3CCCCl)C(=O)NC1=S | -2% | i | -19 | -6% | i
C[C@H]1CC[C@@H]2[C@@H](C)[C@H]3[C@H](C[C@H]4[C@@H]5CC=C6C[C@@H](O[C@@H]7O[C@H](CO)[C@H](O)[C@H](O[C@@H]8O[C@H](CO)[C@@H](O)[C@H](O)[C@H]8O)[C@H]7O[C@@H]7O[C@@H](C)[C@H](O)[C@@H](O)[C@H]7O)CC[C@]6(C)[C@H]5CC[C@]34C)N2C1 | 3% | ? | -98* | ? | i
CCOc1ccc(CN2CCCC(C(=O)c3ccccc3OC)C2)cc1 (stereo not given) | ? | i | -58* | 4% | i
CCCCCn1c(NC(=O)c2ccco2)c(C(=O)OCC)c2nc3ccccc3nc21 | 5.8µM* | i | -101* | 3.7µM* | i
COC[C@H]1OC(=O)c2coc3c2[C@@]1(C)C1=C(C3=O)[C@@H]2CCC(=O)[C@@]2(C)C[C@H]1OC(C)=O | ? | ? | -101* | 8% | 21µM*
N#Cc1c(Br)n(C2OC(CO)C(O)C2O)c2ncnc(N)c12 (stereo not given) | ? | ? | -69* | ? | ?
Cc1ccc(N=Nc2c(O)[nH]c(=O)[nH]c2=O)cc1S(=O)(=O)Nc1ccc(Br)cc1 | ? | i | 5 | 25% | i
O=C1C=C2C=CC3C[C@@]2(O1)C1CCCCN31 (stereo not given in full) | 21µM* | / | / | ? | /
CCOC(=O)c1oc2ccc(S(=O)(=O)n3nc(-c4ccc(Cl)cc4)cc3N)cc2c1C | ? | i | 0 | 10% | ?
O=C1C[C@@H]2OCC=C3CN4CC[C@]56c7ccccc7N1[C@@H]5[C@@H]2[C@H]3C[C@H]46 (tested in a mixture with another compound) | / | / | / | -8% | /
COC(=O)C1=C(c2cc3ccccc3s2)C[C@@H]2CC[C@H]1N2C(=O)N1CCCCC1 | 18µM* | ? | 16 | ? | 26µM*
COc1ccc(CCNCc2ccccc2)cc1 | 0% | i | -15 | -7% | i
CCOC(=O)[C@]12Cc3cc(OC)ccc3[C@H]1N(CC(=O)OC)C(=O)c1ccccc12 | / | i | 32 | / | i
OC(c1cccc(Cl)c1)(c1cccc(Cl)c1)C1CN2CCC1CC2 (stereo not given) | ? | ? | -73* | 7% | ?
CCC(=O)OC1CCC2C3CCC4CC(=O)C=CC4(C)C3CCC12C (stereo not given) | ? | 5.8µM* | -79* | ? | 10µM*
COCCOC(=O)c1c(N)n(Cc2ccco2)c2nc3ccccc3nc12 | -2% | i | 11 | 0% | i
COC(=O)C1=C(c2ccc(OC)c(OC)c2)C[C@@H]2CC[C@H]1N2C(=O)NC1Cc2ccccc2C1 | -9% | i | 8 | -2% | i
CC1=CC2OC3CC4OC(=O)C=CC=CC(C(C)O)OCC(O)C5(C)OC5C(=O)OCC2(CC1O)C4(C)C31CO1 (stereo not given) | 16% | ? | -117* | 15% | 0.015µM*
Cc1csc(=N)n1Cc1ccccc1 | -5% | i | -1 | / | i
CC(Cc1ccccc1Sc1ccccc1)N(C)C (stereo not given) | 9% | i | ? | ? | i
O=C(NC1CCCCC1)N1Cc2cc(-c3cccc(F)c3)ccc2-n2nncc2C1 | / | i | ? | / | i
Cc1ccc(-n2cc(CNC(C)Cc3cnccn3)c(-c3cccc(C)c3)n2)cc1 (stereo not given) | ? | i | -76* | ? | i
SMILES | MCF10A rereplic | KB-V1 cytotox | IL1B secr inh | SW480 rerep | KB-3-1 cytotox
CC(C)CCNC(=O)CN1C(=O)CN=C(c2ccccc2)c2ccccc21 | -2% | i | -6 | 0% | i
CC1(C)C[C@H]2C=C(C=O)[C@]3(C=O)C[C@]3(C)[C@H]2C1 | 2.1µM* | i | -108* | 9.2µM* | ?
CCN(CC)S(=O)(=O)c1cc(NC(=O)C(C)N2CC=C(c3ccccc3)CC2)ccc1C (stereo not given) | 8% | 16µM* | -58* | ? | 21µM*
Cc1cccc(N2CCN(C(=O)C34CC5CC(CC(C5)C3)C4)CC2)c1C | ? | i | 16 | 3% | i
CC(C)CNc1c2c(nc3ccccc13)CCC2 | -11% | ? | -60* | 8% | ?
O=C(C1CC(c2ccc(Cl)c(Cl)c2)=NO1)N1CCC2(CC1)OCCO2 (stereo not given) | 21% | i | -71* | -17% | i
CCCCCN1C(=O)c2cc(OC)ccc2[C@@]2(C(=O)OCC)Cc3cc(OC)ccc3[C@@H]12 | / | 23µM* | -69* | / | 5.8µM*
CC(C)CCNC(=O)CSc1nc2ccccc2c(=O)[nH]1 | 2% | 16µM* | 39 | -12% | i
ClCCN(CCCl)c1ccc(C=Nc2ccncc2)cc1 | / | i | / | / | i
COC(=O)C1=C(c2cc3ccccc3s2)C[C@@H]2CC[C@H]1N2C(=O)NC1CCCCC1 | 21µM* | ? | -14 | ? | ?
CN(C)c1ccc(C(=O)c2ccc(N(C)C)cc2)cc1 | 6.5µM* | ? | 27 | 5.2µM* | ?
CCN(CC)c1ccc(N=Cc2c(O)n(CCc3ccc(OC)c(OC)c3)c(=O)[nH]c2=O)cc1 | ? | 16µM* | ? | ? | ?
O=Cc1cn(Cc2ccc(Br)cc2)c2ccccc12 | 6% | ? | -13 | -5% | 10µM*
Oc1ccc(Cl)cc1Sc1cc(Cl)ccc1O | ? | ? | -101* | ? | ?
COc1cc([N+](=O)[O-])cc([N+](=O)[O-])c1N | / | i | / | / | i
O=C1OCCC1NC1=NCCC1 (stereo not given) | 2% | i | -6 | -14% | i
CCP(=S)(CC)c1ccc(N(C)C)cc1 | -44% | i | 17 | ? | i
COC(=O)C1=C(c2cccc(OCc3ccccc3)c2)C[C@@H]2CC[C@H]1N2C(=O)NCc1ccc([N+](=O)[O-])cc1 | -1% | i | ? | 0% | i
O=C(CCS(=O)(=O)c1ccccc1)Nc1nnc(-c2ccco2)o1 | ? | i | -2 | 12% | i
C#CC[N+]1(C)[C@@H]2CC[C@H]1CC(OC(=O)C(CO)c1ccccc1)C2 (stereo not given in full) | -4% | i | -23 | -2% | i
ClCCN(CCCl)c1ccc(C=Nc2ccc(/C=C/c3ccncc3)cc2)cc1 | / | i | / | / | i
COC(=O)C1=C(c2ccc(F)cc2OCc2ccccc2)C[C@@H]2CC[C@H]1N2C(=O)N1CCCCC1 | ? | ? | 8 | 20% | ?

Screening results: PubChem BioAssay, National Center for Advancing Translational Sciences (NCATS)
